Here are results for 35 molecules from the supplement of paper PMC7156485.

Where “and” joins values, the source holds several entries; their conditions need not be identical. Equal values may be shown once. Where a name gives a salt, the structure may show the parent alone. ± gives the standard deviation of the averaged measurements.
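Further: TDF denotes transformed human dermal fibroblasts of mesenchymal origin.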

This test has as its system HCC1569. As to the kind of experiment: cell number relative to DMSO (% of DMSO); higher = more cells (less growth inhibition / toxicity). Particulars: concentration: 10 µM; 24 h. In a few lines:
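Cell number or H1.0 nuclear intensity appears as percent of the plate control, based on the median of replicates. Measurements came from HCC1569 and TDF cells exposed in triplicate to compounds at 10 µM for 24 h at 37 °C, then imaged in six fields per well at ×10. Positional effects were smoothed out of HCC1569 values.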
Turning to `CCCN1CCCC2Cc3nc(N)ncc3CC21.Cl.Cl` (stereo not given) [Quinelorane dihydrochloride], the cell number worked out at 99.7.
Under `CC(=O)c1c(O)c(C)c(O)c(Cc2c(O)c3c(c(C(=O)C=Cc4ccccc4)c2O)OC(C)(C)C=C3)c1O` [Rottlerin] stands 82.5 ± 13.
To `CCCCCCCCCCCCCCCC(=O)OCC(COP(=O)([O-])OCC[N+](C)(C)C)OC(C)=O` (stereo not given) belongs 102; to `CC(O)=C(C#N)C(=O)Nc1cc(Br)ccc1Br`, 100 and 108; to `COc1ccc(Cc2nccc3cc(OC)c(OC)cc23)cc1OC.Cl` [Papaverine hydrochloride], 87.1 ± 1.7.
On to `C=CCc1cc(OC)c2c(c1)OCO2` [Myristicin], for which the cell number stood at 104.
To `COc1ccccc1N1CCNCC1.Cl` [1-(2-Methoxyphenyl)piperazine hydrochloride] belongs 105; to `CC(=O)C1=C(O)C2C3c4c[nH]c5cccc(c45)CC3C(C)(C)N2C1=O` (stereo not given) [Cyclopiazonic acid], 95.5.
Consider `NC(CCCCCP(=O)(O)O)C(=O)O` (stereo not drawn) [D(-)-2-Amino-7-phosphonoheptanoic acid], for which the cell number stood at 99.9.
As for `Cc1[nH]c2ccc(O)cc2c1CCN.O=C(O)C=CC(=O)O` [2-Methyl-5-hydroxytryptamine maleate], the cell number was 106.
Under `CC1(C)CCCC(C)(C)N1[O]` stands 99.1; under `CN1Cc2c(ccc3c2OCO3)C2C(O)Cc3cc4c(cc3C21)OCO4` (single isomer, unassigned; (+)) [(+)-Chelidonine], 58.
To `CC1OC(C[N+](C)(C)C)CS1.[I-]` (stereo not given) [OXA-22 iodide] belongs 99.8.
Under `C=CCN1CCC23c4c5ccc(O)c4OC2C(=NN=C2CCC4(O)C6Cc7ccc(O)c8c7C4(CCN6CC=C)C2O8)CCC3(O)C1C5` (stereo not given) [Naloxonazine] stands 99.6; under `O=C([O-])Cc1ccccc1.[Na+]` [Sodium Phenylacetate], 96.8.
For the molecule `CC1=CC(=O)c2c(O)cccc2C1=O` [Plumbagin], the cell number was found to be 39.
In the case of `CCn1cnc2c(Nc3cccc(Cl)c3)nc(NC3CCCCC3N)nc21` (stereo not given), the cell number came out at 54.
Molecule `O=C1NC(=O)c2c1c1c3ccccc3[nH]c1c1[nH]c3ccccc3c21` yielded a cell number of 98.8.
Under `CN(C)C(=O)Oc1cccc([N+](C)(C)C)c1.[Br-]` [Neostigmine bromide] stands 107; under `CC(CCc1ccccc1)NC(C)C(O)c1ccc(O)cc1.Cl` (stereo not given) [Buphenine.HCl], 101.
To `CC1OC(C[N+](C)(C)C)CC1O.[Cl-]` (single isomer, unassigned; (+)) [(+)-Muscarine chloride] belongs 106; to `Cl.O=C(O)Cc1cnc[nH]1` [Imidazole-4-acetic acid hydrochloride], 105; to `C=C(C)C1CNC(C(=O)O)C1CC(=O)O` (stereo not given) [Kainic acid], 103 ± 3.2.
To `Cl.Cl.Clc1cccc(N2CCNCC2)c1` [1-(3-Chlorophenyl)piperazine dihydrochloride] belongs 83.5.
`COc1ccccc1CN[C@H]1C2CCN(CC2)[C@H]1C(c1ccccc1)c1ccccc1`: the cell number was determined as 95.3.
To `Br.CN1CCc2cc(O)cc3c2C1Cc1ccc(O)c(O)c1-3` (stereo not drawn) [R(-)-2,10,11-Trihydroxyaporphine hybrobromide] belongs 99; to `C[N+]1([O-])C2CC(OC(=O)C(CO)c3ccccc3)CC1C1OC12` (single isomer, unassigned; (-)) [(-)-Scopolamine N-oxide], 96.4; to `CC1=C2C3OC(=O)C(C)C3CCC2(C)C=CC1=O` (stereo not given) [Santonin], 103.
Molecule `CCC1C2CC3C4N(C)c5ccccc5C45CC(C2C5O)N3C1O` (stereo not given) [Ajmaline] returned a cell number of 101.
To `CCCN1CC(CSC)CC2c3cccc4[nH]cc(c34)CC21.CS(=O)(=O)O` (stereo not given) [Pergolide mesylate] belongs 95.8; to `CNc1ccc2oc(CC3OC4(CCC3C)OC(C(C)C(=O)c3ccc[nH]3)C(C)CC4C)nc2c1C(=O)O` (stereo not given), 70.4; to `S=C(NC1CCCCC1)N1CCC(c2cnc[nH]2)CC1` [Thioperamide maleate], 104.
Under `CCCCCCC(C)(C)c1ccc(C2CC(O)CCC2CCCO)c(O)c1` (stereo not given) stands 99.3.
Under `CC12CCC(O)CC1CCC1C2CCC2(C)C(C(=O)CO)CCC12` (stereo not drawn) [3-alpha,21-Dihydroxy-5-alpha-pregnan-20-one] stands 102.
On to `COc1ccc2c(c[n+](C)c3c4cc5c(cc4ccc23)OCO5)c1OC.[Cl-]` [Chelerythrine Chloride], for which the cell number came to 90.9.
